This is a sample that favours compounds with a hit; in the whole collection about 7.8% have one here.
TSHR ag: agonists of human thyroid stimulating hormone receptor. P16473. HEK293-CNG-TSHR cells (CNG channel as cAMP sensor), membrane potential dye, cAMP. Potency, µM (series often up to 57.1 µM), most hits filed as activators. hit rate 0.48% among 73,000; active = well fitted activation curve with a large enough effect in the main read-out, with a control signal flat, not every such curve was filed as active; inconclusive = small, poorly fitted or top-dose-only effect, or a change in a side signal; inactive = no such curve, though single readings can be large or run the other way; reference of the percent scale not stated here;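 note: the control signal comes from parental cells without the receptor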
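cAMP rise detected as CNG-channel membrane depolarization by fluorescent dye (emission 590 nm), 30 min after compound, following 60 min dye loading containing 100 uM RO 20-1724 at room temperature. Cells: TSHR/CNG HEK 293, with parental CNG HEK 293 as control.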
15-hLO inh: blocks human 15-lipoxygenase activity; P16050; purified 15hLO-1, xylenol orange hydroperoxide absorbance; Potency, µM (series often up to 57.1 µM), hits mostly inhibitors; hit rate 1.4% among 74,000; note: nearly all actives have a fitted effect of over 55% in size
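Compounds were preincubated 15 min at room temperature with 40 nM purified human enzyme (25 mM Hepes pH 7.5, 0.01% Triton X-100); 50 uM arachidonic acid reacted 6 min. Fe-xylenol orange detection, 30 min, absorbance ratio 573/405 nm.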
PK Bst: pyruvate kinase (B. stearothermophilus) modulation; Potency, µM; hit rate 1.2% among 51,000; purified pyruvate kinase, luminescence ATP production; ribose 5-phosphate activator present at AC10; in the data active = potency below about 11 µM; inconclusive = mostly about 12 µM to 25 µM;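 the screen sought inhibitors and activators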
HEK293 cAMP ctrl: raises cAMP in parental HEK293 cells, TSHR agonist counter-screen | parental HEK293 CNG cAMP sensor, membrane potential fluorescence | hit rate 2.5% among 73,000 | Potency, µM (titrated, usually from 57.1 µM), hits mostly activators; note: nearly all actives have a fitted effect of over 55% in size
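Counterscreen for endogenous-receptor signalling: CNG-channel HEK 293 cells report cAMP rise by membrane depolarization. After 60 min dye equilibration with 100 uM RO 20-1724, compounds incubated 30 min before bottom-read fluorescence at 590 nm.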
FLuc inh: blocks Photinus pyralis firefly luciferase activity; purified firefly luciferase, luminescence, 8 min; Potency, µM (doses to about 57.1 µM), most hits filed as inhibitors; hit rate 2.2% among 72,000; AID 411; P08659; note: nearly all actives have a fitted effect of over 40% in size
Target sequence (P08659 whole entry, looked up): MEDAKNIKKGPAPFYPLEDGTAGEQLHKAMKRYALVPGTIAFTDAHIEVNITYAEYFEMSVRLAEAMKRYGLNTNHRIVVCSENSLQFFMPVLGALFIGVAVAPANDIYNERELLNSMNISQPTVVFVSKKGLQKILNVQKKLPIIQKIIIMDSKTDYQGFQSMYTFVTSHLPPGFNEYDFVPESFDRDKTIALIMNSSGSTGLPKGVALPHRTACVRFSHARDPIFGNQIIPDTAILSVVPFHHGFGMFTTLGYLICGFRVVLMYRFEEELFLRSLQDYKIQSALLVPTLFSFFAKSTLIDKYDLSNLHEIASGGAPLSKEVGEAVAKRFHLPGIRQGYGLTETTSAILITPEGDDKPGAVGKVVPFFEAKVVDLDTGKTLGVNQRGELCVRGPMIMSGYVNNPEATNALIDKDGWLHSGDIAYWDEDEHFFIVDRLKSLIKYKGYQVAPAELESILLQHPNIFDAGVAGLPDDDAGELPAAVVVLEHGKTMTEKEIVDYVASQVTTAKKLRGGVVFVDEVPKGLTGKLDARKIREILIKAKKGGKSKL
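Substrate buffer containing 10 uM ATP (pH 7.2 imidazole, Mg2+, KCl, detergent, BSA) is dispensed, compound pinned in, then luciferase/luciferin detector mix added. After 8 min at ambient temperature, light output is measured.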
Tau fil binding: binders of human tau filaments; P10636; recombinant tau filaments, thioflavin S fluorescence, 15 h; filaments grown with octadecylsulfate alongside compound; Potency, µM (highest dose often 57.1 µM); hit rate 2% among 71,000; AID 596;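 note: actives lower thioflavin S fluorescence by blocking filaments or displacing dye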
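His-tagged recombinant human tau (exons 2, 3 and 10 included), 1 uM, was induced to fibrillize by 30 uM sodium octadecylsulfate with compound present. After 15 h at 37 C, thioflavine S fluorescence (ex 450, em 510 nm) was read.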
Hits are given with their value; – = inactive; ? = inconclusive; · = no result given; [ ] = remark or other dose. Unless noted, calls come from the whole dose curve; as a rule, active = well fitted curve in the direction sought with a large enough effect; inconclusive = small, poorly fitted or top-dose-only effect, or another doubt; inactive = no such curve, though single readings can be large; an effect the other way counts as inactive or inconclusive.

SMILES	TSHR ag	15-hLO inh	PK Bst	HEK293 cAMP ctrl	FLuc inh	Tau fil binding
O=C(CSc1ncc(-c2ccccc2)n1CC1CCCO1)N1CCCCC1 (stereo not drawn)	–	–	–	–	–	–
COc1cc(C2NC(=O)NC(c3ccccc3)=C2C(C)=O)ccc1OCC(=O)O (stereo not drawn)	?	7.94µM	–	31.6µM	–	–
COc1cccc(-c2nc(NC3CC3)c3ccccc3n2)c1	·	25µM	·	–	–[2.29 µM]	–
CC(C)NC(=O)c1cc(-c2ccco2)on1	?	–	–	?	–	–
COc1cccc(-c2csc(NC(C)=O)n2)c1	–	–	·	–	–	–
COc1ccc(C2C(C#N)=C(N)Oc3cc(O)ccc32)cc1OC (stereo not drawn)	–	10µM	–	–	–	–
CC1CCN(C(=O)CSc2nnc(CSc3ncccn3)n2C)CC1	–	–	–	–	–	–
CCCn1c(-c2ccc(F)cc2)nc2c(N3CCN(CCn4ccnc4)CC3)nc(C)nc21	?	–	·	?	·	–
Cc1noc(C)c1-c1nc(N(C)C)c2ccccc2n1	–	15.8µM	·	–	–[2.29 µM]	–
O=C(O)c1ccccc1NS(=O)(=O)c1cccc2cccnc12	–	–	9.1	–	–	–
COCCNS(=O)(=O)c1ccc(OCC(=O)OC)c(Cl)c1	20µM	–	–	–	–	–
N#Cc1c(NC(=O)CCC(=O)O)ccc2ccccc12	–[11.4 µM]	–[11.4 µM]	·	–[11.4 µM]	–[11.4 µM]	–[11.4 µM]
CC1=CC(=O)CC(C)(C)[C@]1(O)/C=C\C(C)=C\C(=O)O	–[11.4 µM]	–[11.4 µM]	·	–[11.4 µM]	–[11.4 µM]	–[11.4 µM]
Cc1cc(OCC(=O)NCc2nc(-c3ccccc3)no2)c(C)cc1Br	?	–	–	32µM	–	–
N[C@H](Cc1ccc(F)cc1)C(=O)O	–	–	·	–	–	–
O=C(Nc1ccc2nc(-c3cccs3)[nH]c2c1)c1cccs1	–	–	10	–	13µM	–
CCCn1c(SCC(=O)Nc2nc3c(s2)CCCC3)nc2c1c(=O)n(C)c(=O)n2C	?	–	–	16µM	–	–
CC1Cc2ccccc2N1C(=O)c1cnsn1 (stereo not drawn)	–	4µM	–	–	–	–
CCN1C(=O)c2cccc3c(NS(=O)(=O)c4ccc(NC(C)=O)cc4)ccc1c23	–	–	–	–	–	–
Cc1ccc(C)c(N(CC(=O)NC2CCCC2)C(=O)CCCC(=O)Nc2ccccn2)c1	?	–	–	?	–	–
O=C(NCCN1CCOCC1)NC1(C(F)(F)F)Oc2ccc(Cl)cc2O1 (stereo not drawn)	–	3.2µM	–	–	–	–
CCOC(=O)Nc1cccc(Nc2ccccc2)c1	–	–	–	–	–	–
CCOc1ccc2[nH]c(=O)c(CN(Cc3ccco3)C(CC)c3nnnn3Cc3ccccc3)cc2c1 (stereo not drawn)	·	–	–	–	–	–
Cc1cccc(CNc2ncncc2-c2ccccc2CN(C)C)c1	–	–	·	–	–[2.29 µM]	–
O=C(COc1ccc2oc(-c3ccccc3)cc(=O)c2c1)NCc1ccco1	–	?	4.1	–	7.9µM	–
SMILES	TSHR ag	15-hLO inh	PK Bst	HEK293 cAMP ctrl	FLuc inh	Tau fil binding
Clc1ccc(CSc2nnc(-c3ccccn3)n2Cc2ccco2)c(Cl)c1	–	–	–	–	–	–
COC(=O)[C@@]1(Cc2ccc(F)cc2)[C@H]2c3cc(C(=O)N(C)C)n(Cc4cc(C)n(C)n4)c3C[C@H]2CN1C(=O)c1ccccc1	?	·	·	?	·	–
O=C1CCc2cc(S(=O)(=O)N3CCC(C(=O)NC4CCCC4)CC3)ccc2N1	–	–	·	–	–	–
COc1ccc(-c2ccc3c(n2)CCCN3C[C@H](O)CN2CCCc3nc(-c4ccc(Br)cc4)ccc32)cc1	–[11.4 µM]	–[11.4 µM]	·	–[11.4 µM]	–[11.4 µM]	·
O=C(O)c1ccc(COc2ccccc2Cl)cc1	–	–	–	–	–	–
COc1ccc(OC)c(C2OCCC=CC2C)c1 (stereo not drawn)	–[11.4 µM]	–[11.4 µM]	·	–[11.4 µM]	·	·
Cc1cccc2cc(C#N)c(SCC(=O)N3CCC(C)CC3)nc12	?	–	–	25µM	–	–
CO[C@H]1C[C@@H](O[C@@H]2[C@H](C)[C@H](O[C@@H]3O[C@@H](C)C[C@@H](N(C)C)[C@@H]3O)[C@H](C)C[C@]3(CO3)C(=O)[C@H](C)[C@H](O)[C@H](C)[C@H](C)OC(=O)[C@@H]2C)O[C@@H](C)[C@H]1O	–	–	·	–	–	–
N#C/C(=C\c1ccc(O)c(O)c1)C(=O)OCCc1cccs1	–	?	·	–	–	–
CCCC(C(=O)NCc1ccco1)N(C(=O)CNS(=O)(=O)c1ccccc1)c1ccccc1OC (stereo not drawn)	?	–	–	25.1µM	–	–
Cc1cc(C(=O)CSc2nnc(-c3ccccc3)n2C)c(C)n1C	–	–	–	–	–	–
COC(=O)c1cc(-c2ccc3ccccc3c2)[nH]c(=O)c1C#N	–[11.4 µM]	–[11.4 µM]	·	–[11.4 µM]	–[11.4 µM]	–[11.4 µM]
Cc1ccc(S(=O)(=O)N2Cc3ccccc3CC2C(=O)Nn2cnnc2)cc1 (stereo not drawn)	–	–	?	–	–	–
O=C(O)CCC(C(=O)O)n1c(O)c(C2=c3ccccc3=NC2=O)sc1=S (stereo not drawn)	–	10µM	·	–	–	–
COCCn1c(C)cc(C(=O)CSc2nc3ccccc3c(=O)[nH]2)c1C	–[11.4 µM]	?	–	–	–	–
Cc1occc1C(=O)Nc1cccc2ccccc12	–	–	–	–	25µM	–
C=CCOc1ccccc1CNCc1cccnc1	–	–	–	–	–	–
N[C@H](Cn1ccc(=O)n(Cc2ccccc2C(=O)O)c1=O)C(=O)O	–	–	·	–	–	?
Cn1c(O)c(N=N/C(=N/c2ccccn2)c2ccccn2)c2cc(Br)ccc21	?	?	·	–	·	·
c1ccc(CN(Cc2ccco2)C(c2ccncc2)c2nnnn2C2CCCC2)cc1 (stereo not drawn)	?	?	–	10µM	–	–
O=C(NCc1ccncc1)c1ccc(Br)cc1	–[11.4 µM]	–[11.4 µM]	·	–[11.4 µM]	–	–[11.4 µM]
N#C/C(=C\c1c[nH]c2ccccc12)C(=O)c1ccc(O)c(O)c1	–	0.25µM	·	–	–	–
Cc1ccccc1CS(=O)(=O)Cc1ccc(C(=O)NCCCN2CCCC2=O)o1	?	–	–	4µM	–	–
C[C@H]1CC(C)(C)C[C@@](OCCN2CCCCC2)(c2ccccc2)C1	?	–[11.4 µM]	·	5µM	–[11.4 µM]	–[11.4 µM]
Cc1nc2cc3nc(C)sc3cc2s1	–	–	–	–	16µM	–
Cc1cccn2c(=O)c(/C=N/O)c(N3CCCCC3)nc12	?	–	–	15.8µM	–	–
CC(=O)C1=C(C)N=c2s/c(=C/c3ccc4c(c3)OCO4)c(=O)n2C1c1ccc(N(C)C)cc1 (stereo not drawn)	–	–	–	–	–	3.98µM
CN(C)c1ncnc2ccc(-c3ccc4c(c3)OCO4)cc12	?	–	·	25µM	–[2.29 µM]	–

High-throughput results as filed in PubChem.
